Source: the OligoGym collection

These sequences were tested against S100P (assay: pooled miR-30 sensor sort-seq; sequence = guide strand). Conditions: shRNA.
Also: reference of the scale not given here.

Sequence	sensor-assay potency score (higher = more potent)
TTGAGCAATTTATCCACGGCAT	-0.537
TAATCAGAGGTACATGAGCAGG	-1.43
TTCCACTCTGCAGGAAGCCTGG	-1.03
TACTTGTGACAGGCAGACGTGA	-0.639
GAACTCACTGAAGTCCACCTGG	-0.698

What follows are sequences tested against SACS in the same assay as above. Conditions: shRNA.

Sequence	sensor-assay potency score (higher = more potent)
TTTCACAATAACATGTCTCATG	-0.427
TTTCCAACCATCTTCTACCATC	-0.995
TTTGAGAGTAAGTCTGTCCGGC	0.448
TAAAATATCATCTTTTGCCATA	-0.814
TTGACTTTACCAATCTACCATC	-1.12
TTTTCTGTGACAACTCATCTGA	0.17
ATAACTTTGCAACTCGTCCTTC	0.248
TAGAGTATCAACAACAATGTCA	0.305
TTTCTGACAGCTGAACTCCTAC	-0.234
TTCATAAACAAGTCTTTGCGGG	-0.207
TTTTAGATTAGTCTGCTGCAGA	-0.586
